Molecules are shown by their SMILES. Records with an inconclusive call do not appear. The source made the active and inactive calls. The call rests on the fitted dose curve; in most records, active means well fitted inhibition curve with a large enough effect; inconclusive means small, poorly fitted or top-dose-only effect; inactive means no such curve, though single readings can be large or run the other way.

The test can be described thus: HTS Assay for Allosteric Antagonists of the Human D2 Dopamine Receptor: Hit Validation in HTRF (AID 624455).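 Further: stable D1 dopamine receptor cell line scored for blocking the D1 response.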 The following applies: Cells stably expressing D1 dopamine receptor, inhibition mode; series mostly up to 46.1 µM. An excerpt:
Dopamine receptors (DARs) are involved in the etiology and/or therapy of a number of neuropsychiatric and endocrine disorders. For instance, all receptor-based antiparkinsonian drugs work via stimulating the D2 DAR subtype whereas all FDA-approved antipsychotic agents are antagonists of this receptor. […] There are three different types of allosteric modulators that we are seeking, two of which will stimulate or augment receptor signaling, allosteric agonists and potentiators, while the third, allosteric antagonists, will attenuate receptor signaling. The present primary screening assay measures compound antagonism after an EC80 addition of dopamine by tracking calcium flux in a […], inducible Hek293 Trex D2 cell line. This assay measures activity of the hits in the D1 HTRF assay.
NIH Chemical Genomics Center [NCGC]
NIH Molecular Libraries Probe Centers Network [MLPCN]
Assay Submitter (PI): David Sibley
Cells stably expressing the D1 dopamine receptor will be run in an HTRF assay and compounds will be examined for the ability to inhibit the D1 mediated response.
A general note: TR-FRET usually uses a lanthanide donor and a delayed reading to cut background.
Take `CSc1ccc2c(c1)N(CCC1CCCCN1C)c1ccccc1S2` (stereo not given): the result was inactive. With `CCN(CC)CCNC(=O)c1cc(Cl)c(N)cc1OC`, the result was inactive. The result for `CN1CCN(C2Cc3ccccc3Sc3ccc(Cl)cc32)CC1` (stereo not given) reads “inactive”. The result for `CNCCC(Oc1ccc(C(F)(F)F)cc1)c1ccccc1` (stereo not given) reads “inactive”; that for `CN(C)CC[C@@H](c1ccc(Cl)cc1)c1ccccn1`, “inactive”.

`CN(C)CCOC(C)(c1ccccc1)c1ccccn1` (stereo not given): the compound was called inactive.

For the compound `COC(=O)C1=C(C)NC(C)=C(C(=O)OC)C1c1ccccc1[N+](=O)[O-]`, the call was inactive.

As to `C[C@](N)(Cc1ccc(O)cc1)C(=O)O`, the compound was called inactive. As to `CC(CN(C)C)CN1c2ccccc2CCc2ccccc21` (stereo not given), the compound was called inactive.

Regarding `C[C@]12CC[C@@H]3c4ccc(O)cc4CC[C@H]3[C@@H]1CCC2=O`, the compound was classed as inactive. The result for `CN(C)CCCN1c2ccccc2CCc2ccccc21` reads “inactive”; that for `CC(C)C(=O)c1c(C(C)C)nn2ccccc12`, “inactive”; that for `CC1=C(CC(=O)O)c2cc(F)ccc2/C1=C\c1ccc(S(C)(=O)=O)cc1`, “inactive”. The result for `C#CCN(C)Cc1ccccc1` reads “inactive”.

With `CCN(CC)CCOC(=O)C1(C2CCCCC2)CCCCC1`, the result was inactive.

Turning to `CC(C)(C(=O)O)c1ccc(C(O)CCCN2CCC(C(O)(c3ccccc3)c3ccccc3)CC2)cc1` (stereo not given), the result was inactive. The entry for `CCN(CC)C(C)CN1c2ccccc2Sc2ccccc21` (stereo not given) is “inactive”; for `Cc1cc(N)c2ccccc2[n+]1CCCCCCCCCC[n+]1c(C)cc(N)c2ccccc21` it is “inactive”; for `C[C@]12C[C@H](O)[C@H]3[C@@H](CCC4=CC(=O)CC[C@@]43C)[C@@H]1CC[C@@H]2C(=O)CO` it is “inactive”. The result for `Nc1ncnc2c1ncn2[C@@H]1O[C@H](CO)[C@@H](O)[C@H]1O` reads “inactive”; that for `NC1CCN(c2cccc(Cl)n2)CC1`, “inactive”. The result for `OCc1cc(C(O)CNCCCCCCOCCCCc2ccccc2)ccc1O` (stereo not given) reads “inactive”. Turning to `CCCCCCCCCCCCCCCC(=O)NCCO`, the result was inactive.

Take `CNC(=O)Oc1ccc2c(c1)[C@]1(C)CCN(C)[C@@H]1N2C`: the call was inactive. The entry for `C=Cc1c(C)c2cc3[nH]c(cc4nc(cc5nc(cc1[nH]2)C(C)=C5CCC(=O)O)C(CCC(=O)O)=C4C)c(C)c3C=C` is “inactive”; for `CNCCCC1c2ccccc2C=Cc2ccccc21` it is “inactive”.

`NC(=O)c1ncn([C@@H]2O[C@H](CO)[C@@H](O)[C@H]2O)n1`: the call was inactive. The result for `OCCN1CCN(CCCN2c3ccccc3Sc3ccc(Cl)cc32)CC1` reads “inactive”; that for `N=c1c[n+](N2CCOCC2)[n-]o1`, “inactive”.

With `CC[C@H]1CN2CCc3cc(OC)c(OC)cc3[C@@H]2C[C@@H]1C[C@H]1NCCc2cc(OC)c(OC)cc21`, the call was inactive.

As for `COCCOC(=O)C1=C(C)NC(C)=C(C(=O)OC/C=C/c2ccccc2)C1c1cccc([N+](=O)[O-])c1` (stereo not given), the compound was classed as inactive. The result for `NC(N)=NCCC[C@H](N)C(=O)O` reads “inactive”; that for `CC(C(O)c1ccc(O)cc1)N1CCC(Cc2ccccc2)CC1` (stereo not given), “inactive”; that for `CC(CN1c2ccccc2Sc2ccccc21)N(C)C` (stereo not given), “inactive”.

As to `CC(=O)OCC(=O)[C@@]1(O)CC[C@H]2[C@@H]3CCC4=CC(=O)CC[C@]4(C)[C@H]3C(=O)C[C@@]21C`, the result was inactive. As to `CC(C)(C)c1onc(OCP(=O)(O)O)c1CC(N)C(=O)O` (stereo not given), the compound was classed as inactive. Take `CSc1ccc2c(c1)C(N1CCN(C)CC1)Cc1ccccc1S2` (stereo not given): the call was inactive. The entry for `Nc1cc(=O)[nH]c(N)n1` is “inactive”; for `CN(C)CCC=C1c2ccccc2CCc2ccccc21` it is “inactive”.

`CCCn1cnc2c1c(=O)n(CCCCC(C)=O)c(=O)n2C`: the outcome was inactive.

These data come from PubChem BioAssay (NCATS).
